Data: PubChem BioAssay (EPA / NIEHS)
Results filed as inconclusive are left out. The source made the active and inactive calls. The calls were made as follows: active = hit-call score of the fitted dose curve at least 0.9, where 1 is the maximum; inconclusive = response in the unintended direction; inactive = score below 0.9.

Each molecule was assayed against human Thromboxane A2 Receptor (TXA2), TBXA2R (gene 6915) (UniProt P21731) (assay: NVS_GPCR_hTXA2: NovaScreen (NVS) G Protein-Coupled Receptor Assay for human Thromboxane A2 Receptor (TXA2) (AID 2283282);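 also: actives reduce bound radioligand signal relative to DMSO baseline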).
Chain of human Thromboxane A2 Receptor (TXA2), TBXA2R (gene 6915) (P21731 whole entry, looked up): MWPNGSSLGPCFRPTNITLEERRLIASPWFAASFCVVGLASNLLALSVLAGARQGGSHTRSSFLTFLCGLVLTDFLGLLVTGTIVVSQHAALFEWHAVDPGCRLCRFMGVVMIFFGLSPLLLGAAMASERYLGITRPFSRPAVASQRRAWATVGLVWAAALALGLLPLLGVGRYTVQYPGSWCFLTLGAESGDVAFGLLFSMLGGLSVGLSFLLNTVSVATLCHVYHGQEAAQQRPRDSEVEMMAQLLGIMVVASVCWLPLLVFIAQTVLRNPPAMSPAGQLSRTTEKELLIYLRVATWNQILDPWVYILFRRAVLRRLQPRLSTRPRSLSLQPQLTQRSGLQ
Procedure: NVS_GPCR_hTXA2 is a biochemical, single-readout assay that uses extracted gene-proteins from Human platelets in a cell-free assay. Measurements were taken 1 hour after chemical dosing in a 96-well plate.NVS_GPCR_hTXA2 is one of one assay component(s) measured or calculated from the NVS_GPCR_hTXA2 assay. It is designed to make measurements of radioligand binding, a form of binding reporter, as detected with scintillation counting signals by Filter-based radiodetection technology.Data from the assay component NVS_GPCR_hTXA2 was analyzed into 1 assay endpoint. This assay endpoint, NVS_GPCR_hTXA2, was analyzed in the positive analysis fitting direction relative to DMSO as the negative control and baseline of activity. Using a type of binding reporter, loss-of-signal activity can be used to understand changes in the binding as they relate to the gene TBXA2R. Furthermore, this assay endpoint can be referred to as a primary readout, because the performed assay has only produced 1 assay endpoint. To generalize the intended target to other relatable targets, this assay endpoint is annotated to the gpcr intended target family, where the subfamily is rhodopsin-like receptor.
Binding assays used specific radioligands (tritiated, iodinated) with non-radioactive competitive displacement ligands in agonist or antagonist protocols (as indicated) and various reference compounds and inhibitors to titrate specific binding to receptors and transporters. Most enzyme assays (CYPs, kinases, phosphatases, proteases, HDACs) used recombinant protein and specific substrates (fluorescence mostly, some colorimetric and radioactive) and inhibitors, followed by a biochemical separation of substrate and product. All assays for the biochemical HTS were initially run in duplicate at a single concentration (10 uM for CYP450 assays and 25 uM for all others). […] Each assay was run with positive and negative controls, and concurrent controls on every plate. The follow-up (secondary) screen tested active chemical-pairs in concentration series, as well as a few additional assays not tested in the primary screen, some selected negative inactives, and several cases re-run in the concentration series for confirmatory purposes.

Row | Structure (SMILES) | AC50 | outcome
1 | CCC(C)c1ccccc1 (stereo not drawn) | 2460 nM (active) | 
2 | CCCCC1C(=O)N(c2ccccc2)N(c2ccccc2)C1=O |  | inactive
3 | Oc1c(Cl)cc(Cl)c(Cl)c1Cl |  | inactive
4 | Fc1ccc(Br)cc1 |  | inactive
5 | CC/C=C\C/C=C\C/C=C\CCCCCCCC(=O)OC | 2660 nM (active) | 
6 | CCOC(=O)C1=NN(c2ccc(Cl)cc2Cl)C(C)(C(=O)OCC)C1 (stereo not drawn) |  | inactive
7 | Clc1cccnc1 |  | inactive
8 | c1ccc(-c2nc3ccccc3[nH]2)cc1 | 7640 nM (active) | 
9 | CCOC(=O)/C=C\C(=O)OCC |  | inactive
10 | CC(C)=NNC(N)=S |  | inactive
11 | CCCCCCC=O |  | inactive
12 | CCc1cccc(C)c1N(C(=O)CS(=O)(=O)O)C(C)COC (stereo not drawn) |  | inactive
13 | Oc1ccc(/C=C/c2cc(O)cc(O)c2)cc1 |  | inactive
